# Experimental data as given in PubChem BioAssay AID1851 (National Center for Advancing Translational Sciences (NCATS), 2009).
# About 5,100 (32%) of roughly 16,000 compounds were called active. Another 25% or so got no clear call; they are omitted. The list shows a part of the results. Unmarked numbers belong to inactive results. Calls come from the whole dose curve; as a rule, active = well fitted curve in the direction sought with a large enough effect; inconclusive = small, poorly fitted or top-dose-only effect, or effect the other way; inactive = no such curve, though single readings can be large or run the other way.
# Biological target: Cytochrome P450 3A4 (Homo sapiens) (UniProt P08684)
# Test: Cytochrome panel assay with activity outcomes
# Details: recombinant CYP, pro-luciferin dealkylation, luminescence, p450-cyp3a4; series mostly up to 57.1 µM
# % is set by controls: 0 for no effect and ±100 for the full control effect.
# Chain of Cytochrome P450 3A4 (Homo sapiens) (P08684 whole entry, looked up): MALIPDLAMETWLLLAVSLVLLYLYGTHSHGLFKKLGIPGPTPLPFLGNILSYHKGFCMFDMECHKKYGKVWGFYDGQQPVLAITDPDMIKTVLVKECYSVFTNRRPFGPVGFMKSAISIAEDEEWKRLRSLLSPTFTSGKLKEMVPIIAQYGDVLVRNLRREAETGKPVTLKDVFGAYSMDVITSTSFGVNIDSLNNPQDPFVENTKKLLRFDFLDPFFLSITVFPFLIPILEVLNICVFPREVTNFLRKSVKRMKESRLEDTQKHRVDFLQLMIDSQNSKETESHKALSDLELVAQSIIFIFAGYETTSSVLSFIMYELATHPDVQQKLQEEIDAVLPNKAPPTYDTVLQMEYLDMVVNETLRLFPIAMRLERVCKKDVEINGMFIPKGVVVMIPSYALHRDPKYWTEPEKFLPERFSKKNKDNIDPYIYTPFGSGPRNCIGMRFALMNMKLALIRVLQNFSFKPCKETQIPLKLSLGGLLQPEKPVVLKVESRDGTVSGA
SMILES,"activity, negative = inhibition",AC50
CCN(CC)C(=O)c1ccc(O)c(OC)c1,–,inactive
Cc1ccccc1-c1cncnc1Nc1ccccc1,–,0.631 µM (active)
CCC(C)(C)n1nnnc1C(c1ccc(C)cc1)N1CCC(C)CC1 (centres undefined),21.5% [at 2.29 µM],–
CSc1nc2ccccc2cc1/C=C(\C#N)c1ccc(Cl)cc1Cl,25.6% [at 11.4 µM],–
CN(C)CCNc1nc2c(c(=O)n(C)c(=O)n2C)n1C,-5.65% [at 11.4 µM],–
CCCCN(CC)S(=O)(=O)N1CCC(C(=O)NCCCN2CCOCC2)CC1,–,11.2 µM (active)
Cn1c(=O)c2cc(S(=O)(=O)NCCC(=O)N3CC=C(c4ccccc4)CC3)ccc2n(C)c1=O,–,10 µM (active)
Cc1ccc(C)c(-c2cc(C(=O)Nc3nccs3)c3ccccc3n2)c1,–,2.82 µM (active)
CCCn1c(-c2ccccc2)nc2c(=O)n(C)c(=O)[nH]c21,–,inactive
Fc1ccc(Cn2c(SCc3ccc(F)c(C(F)(F)F)c3)nnc2C(F)(F)F)cc1,–,20 µM (active)
CC(=O)NC1(c2ccc(F)cc2)CCN(C(=O)Nc2ccc(F)cc2F)CC1,–,inactive
O=C(Cn1cnc2c(oc3ccccc32)c1=O)NCc1ccco1,–,inactive
CC(=O)NS(=O)(=O)c1ccc(NC(=S)NC(=O)c2ccco2)cc1,–,inactive
O=C1Nc2ccccc2C(O)(C(=O)NCc2ccc3c(c2)OCO3)N1c1ccc(Cl)c(Cl)c1 (centres undefined),–,0.126 µM (active)
CCCCC(=O)Nc1cc(OCC)c(NC(=O)c2ccccc2[N+](=O)[O-])cc1OCC,–,7.08 µM (active)
CCCCCCCCC[n+]1cccc2c3ccccc3ccc21,–,inactive
O=c1c2ccccc2c(-c2ccccc2)nn1Cc1ccc(Cl)cc1,–,17.8 µM (active)
CCCCC[C@H](O)c1cccc(OCc2ccc3ccccc3n2)c1,–,12.6 µM (active)
Cc1cccc(C(=O)NC2CCN(C(=S)NCc3ccco3)CC2)c1,–,5.62 µM (active)
O=C(CC(=O)c1ccncc1)c1ccccc1,–,3.16 µM (active)
Nc1nc(Br)c2c(F)cccc2c1-c1ccc(F)cc1,–,22.4 µM (active)
O=C(CSc1nnc(CNc2ccc(F)cc2)o1)N1c2ccccc2Sc2ccccc21,–,7.08 µM (active)
CCCCCC(=O)O[C@H](CC(=O)O)C[N+](C)(C)C,–,inactive
CCn1c(CC(C)C)n[nH]c1=S,–,inactive

SMILES,"activity, negative = inhibition",AC50
CCOC(=O)N1N=C(c2ccccc2)CC1(O)C(F)(F)F (centres undefined),2.59% [at 11.4 µM],–
O=C(NCCc1c[nH]c2ccccc12)[C@H]1C[C@@H]1[C@H](NP(=O)(c1ccccc1)c1ccccc1)c1ccccc1,–,1.58 µM (active)
CC1(C)OC(C(N)=O)C(C(N)=O)O1 (centres undefined),–,inactive
CCC(C#CCN1CCCCC1)(CC)OCCC#N,–,inactive
COc1cccc(NC(=S)NNC(=O)C(C)n2nc(C)c([N+](=O)[O-])c2C)c1 (centres undefined),-29.4% [at 2.29 µM],–
CCNc1ncc2nc(-c3ccc(F)cc3)c(=O)n(CCC#N)c2n1,–,inactive
CC(C)Oc1ccc(N2CC(C(=O)OCC(=O)NCc3ccccc3)CC2=O)cc1 (centres undefined),1.29% [at 2.29 µM],–
CCC(CC)C(=O)Nc1cccc(/C(C)=N\NC(=O)c2ccc(C)s2)c1,–,7.94 µM (active)
CC(=O)c1c(O)cc(=O)n(-c2ccccc2)c1-c1ccc(C)cc1,–,inactive
Cc1nn(CCc2n[nH]c(=S)n2-c2ccc(F)c(Cl)c2)c(C)c1[N+](=O)[O-],–,3.16 µM (active)
CCc1ccc2c(c1)c(N=NC1=NC(=O)CS1)c(O)n2CC,–,inactive
CCSC1=C(C#N)C2(CCCCC2)C(C#N)=C(N)N1,–,8.91 µM (active)
CN1CCc2[nH]nc(-c3n[nH]c4c3CN(C)CC4)c2C1,-6.16% [at 11.4 µM],–
CCOCCCN1C(=O)CN(C2CCCCCC2)C(=O)C1c1ccc(OC)cc1 (centres undefined),–,12.6 µM (active)
CCOc1ccc(NC(=O)c2oc3ccccc3c2NC(=O)CC)cc1,–,15.8 µM (active)
O=S(=O)(c1ccccc1)N1CCC2(CCCN(c3ccccc3)C2)CC1,–,3.98 µM (active)
Nc1nc2c(ncn2[C@@H]2C=C[C@@H](CO)C2)c(=O)[nH]1,-2.95% [at 11.4 µM],–
Clc1ccc(-c2cc3ccccc3[nH]2)cc1,–,inactive
O=C(O)c1cc(=O)cc(C(=O)O)[nH]1,–,inactive
CSc1nc(C)cc(Nc2ccc(O)c(CN3CCOCC3)c2)n1,0.709% [at 11.4 µM],–
COc1ccccc1CN1CC2(CCN(S(=O)(=O)c3ccccc3)CC2)C1,–,20 µM (active)
N#Cc1ccccc1Sc1ccccc1N,–,17.8 µM (active)
Cc1nc2ccccn2c1C(=O)N/N=C/c1ccccc1[N+](=O)[O-],–,12.6 µM (active)
O=C(O)CP(=O)(O)O,–,inactive

SMILES,"activity, negative = inhibition",AC50
COc1cc(OC)c2c(c1)C(=O)c1cc(OC)cc(OC)c1C2=O,–,3.55 µM (active)
COc1ccc(C(C)=O)c(OC(=O)c2ccco2)c1,–,inactive
CN(C)CCO[C@@H](c1ccc(Cl)cc1)c1ccccn1,–,inactive
Cc1ccc(NC(=O)CCN2C(=O)c3ccncc3C2=O)cc1,–,8.91 µM (active)
Cc1cc(C)c(S(=O)(=O)Nc2cccc(C(F)(F)F)c2)c(C)c1,–,12.6 µM (active)
Cc1ccc(Cn2nc(C)c(NC(=O)c3cc(-c4ccco4)on3)c2C)cc1,–,2.24 µM (active)
COc1ccccc1N1CCN(CCN(C(=O)C2CCCCC2)c2ccccn2)CC1,–,3.98 µM (active)
O=C(NNS(=O)(=O)c1cc(Cl)cc(Cl)c1)c1sccc1-n1cccc1,–,7.94 µM (active)
COCC(=O)N1CCC2(CC1)CN(C(=O)Nc1ccc(OC)cc1)C2,–,inactive
c1ccc(-c2csc3ncn4cnnc4c23)cc1,–,inactive
O=[N+]([O-])c1ccc(C2CCCC/C2=N\OCc2cccc(F)c2)c([N+](=O)[O-])c1 (centres undefined),–,14.1 µM (active)
NCCCCCc1nnc(SCc2ccccc2Cl)o1,–,inactive
O=C(OCn1ncc(Cl)c(Cl)c1=O)c1cccc(C(F)(F)F)c1,–,inactive
O=S(=O)(Nc1ccc(Cc2ccncc2)cc1)c1ccc(Cl)c(Cl)c1,–,0.398 µM (active)
O=C(c1csnn1)N1CCC2(CC1)CCN(c1ccccn1)CC2,–,inactive
COc1ccc(S(=O)(=O)N2CCN(CC(=O)Nc3cccc(F)c3)CC2)cc1,–,7.94 µM (active)
CCCc1nn2c(=O)c(C(c3ccc(C)cc3)c3c(O)nc4sc(CCC)nn4c3=O)c(O)nc2s1,-0.554% [at 2.29 µM],–
O=c1[nH][nH]c(C(F)(F)F)c1C=Nc1cccc(Cl)c1,–,inactive
CN(C)S(=O)(=O)Oc1cccc(C(=O)Nc2ccc(Cl)c(Cl)c2)c1,–,25.1 µM (active)
Cc1c(NCc2cc(Cl)ccc2O)c(=O)n(-c2ccccc2)n1C,–,14.1 µM (active)
COCc1cc(=O)[nH]c2cc(NC(=O)C(F)(F)F)c(C)cc12,-1.96% [at 11.4 µM],–
N=C(N)SCCc1cnc[nH]1,–,15.8 µM (active)
O=c1[nH]c(=O)n([C@@H]2C[C@H](O)[C@H](CO)O2)cc1I,–,inactive
Cn1c(=O)c2cc(S(=O)(=O)NCCC(=O)NCc3ccccc3Cl)ccc2n(C)c1=O,–,14.1 µM (active)

SMILES,"activity, negative = inhibition",AC50
Cc1ccccc1CS(=O)(=O)CCC(=O)NCCCN1CCN(c2ccccc2F)CC1,–,11.2 µM (active)
COc1ccc2c3c(ccc2c1)N[C@H](C(=O)O)CC3,-10.2% [at 11.4 µM],–
COc1cccc(Nc2ncc3nc(C)c(=O)n(CCC#N)c3n2)c1,–,12.6 µM (active)
Clc1cccc(Cl)c1NC1=NCCN1,–,inactive
COc1ccc(O[C@H]2C=C[C@@H](c3ccccc3)O[C@@H]2CO/N=C(\C)CCN2CCCCc3nc(C)c(C)cc32)cc1,–,3.98 µM (active)
COc1ccc(OC)c(C2N(c3cc(C)on3)C(=O)C3CCCN32)c1 (centres undefined),–,inactive
CO[C@H]1COC(=O)[C@@H](Cc2ccccc2)NC(=O)[C@@H](C)COC(=O)CCC[C@@H]1C,–,3.16 µM (active)
CCCc1cc2c(cc1NC(=O)c1ccc(Br)cc1)OCO2,–,1.12 µM (active)
Brc1ccc(-c2nnc(-c3ccccc3)c(N3CCSCC3)n2)cc1,–,inactive
OC[C@@H]1O[C@@H](N2CCN([C@@H]3O[C@@H](CO)[C@@H](O)[C@H](O)[C@H]3O)CC2)[C@@H](O)[C@H](O)[C@H]1O,2.3% [at 11.4 µM],–
N#Cc1cccc(-c2cc(NCc3ccccc3)ncn2)c1,–,inactive
COc1ccc(CCN(C)CCC(=O)Nc2c(C)cc(C)cc2C)cc1OC,–,7.94 µM (active)
CSc1nsc(SC)c1NC(=O)OCC1CCCO1 (centres undefined),-5.42% [at 11.4 µM],–
Cc1ccccc1-c1nccc(NCc2cccnc2)n1,–,3.98 µM (active)
CN(C)CCn1nnnc1SCC1=C(C(=O)O)N2C(=O)[C@@H](NC(=O)Cc3csc(N)n3)[C@@H]2SC1,-0.668% [at 25.6 µM],–
Cc1onc(-c2c(F)cccc2Cl)c1C(=O)N[C@H]1C(=O)N2[C@H]1SC(C)(C)[C@H]2C(=O)O,–,inactive
NCCNc1ncnc2ccc(Cl)cc12,-27.5% [at 11.4 µM],–
CCCCC1CCC(c2nc(-c3ccccn3)no2)CC1 (centres undefined),5.4% [at 2.29 µM],–
CC(C)(C)NC[C@H](O)COc1cccc2c1CCCC2=O,–,inactive
O=[N+]([O-])c1cccnc1NCCNc1ncc(C(F)(F)F)cc1Cl,–,12.6 µM (active)
CN1CCc2cc3c(cc2[C@@H]1[C@@H]1C(=O)Oc2c1ccc1c2OCO1)OCO3,–,1.26 µM (active)
Cc1cccc(CNc2ncncc2-c2ccc(C(=O)N(C)C)cc2)c1,–,0.631 µM (active)
